# Reference: the supplement of paper PMC3334620
# Whole data set: some 33,000 sequences, median “E-score (-0.5 to 0.5)” near -0.01, cut for the highest 2% near 0.26. The sample as a whole holds a higher share of the highest values than the screen did.
# Molecular target: Ste12 (UniProt P13574)
# Experiment: PBM E-score (8-mer binding enrichment) (E-score (-0.5 to 0.5)); higher = stronger / more preferred TF binding
# Conditions: protein concentration: 200 nM; construct: GST-DNA-binding domain
# How it was run: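 Bound GST-tagged yeast transcription factors, applied at about 100-200 nM to double-stranded universal all-10-mer Agilent arrays, were detected with fluorescent anti-GST. Scans were normalised with masliner. A modified Wilcoxon-Mann-Whitney statistic, the E-score, was assigned to each ungapped eight-base word pooled with its reverse complement by the Universal PBM Analysis Suite.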
# UniProt P13574, sequence (P13574 whole entry): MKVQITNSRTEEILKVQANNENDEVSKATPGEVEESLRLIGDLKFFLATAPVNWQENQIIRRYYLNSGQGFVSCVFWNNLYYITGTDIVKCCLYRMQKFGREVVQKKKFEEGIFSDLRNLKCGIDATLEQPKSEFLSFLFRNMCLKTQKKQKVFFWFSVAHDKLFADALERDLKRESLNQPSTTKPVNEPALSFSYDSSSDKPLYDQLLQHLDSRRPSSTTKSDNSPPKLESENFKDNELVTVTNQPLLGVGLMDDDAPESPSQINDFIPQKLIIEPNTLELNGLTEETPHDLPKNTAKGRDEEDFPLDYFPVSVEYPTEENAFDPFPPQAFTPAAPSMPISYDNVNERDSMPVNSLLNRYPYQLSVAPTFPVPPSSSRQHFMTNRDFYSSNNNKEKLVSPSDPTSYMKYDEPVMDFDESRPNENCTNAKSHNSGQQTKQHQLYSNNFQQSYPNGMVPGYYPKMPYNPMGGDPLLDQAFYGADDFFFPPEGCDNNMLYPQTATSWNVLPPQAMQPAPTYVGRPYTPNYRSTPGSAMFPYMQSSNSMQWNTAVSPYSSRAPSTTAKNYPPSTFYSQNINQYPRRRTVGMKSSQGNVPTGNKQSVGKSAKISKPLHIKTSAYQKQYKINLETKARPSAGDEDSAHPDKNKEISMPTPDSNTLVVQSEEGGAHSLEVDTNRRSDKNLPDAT
row,Sequence,PBM E-score
1,CCCTCCCC,0.333
2,GAAACACC,0.311
3,CCCCACCA,0.102
4,CTTGGCTA,0.0252
5,CTCGCGAC,0.0527
6,ATGTATCA,0.344
7,CCCGCGGC,0.224
8,CTCAACGA,-0.137
9,GGGTTTCA,0.435
10,CTGTTTAC,0.0415
11,GTTTTCCA,0.093
12,AAACATGC,0.231
13,ATTATTAC,0.269
14,GGCCCCAC,-0.181
15,GCGCCCCA,0.056
16,GTTACAAA,0.384
17,GCCTGCGC,-0.119
18,AAAACCTA,0.283
19,CATATATA,0.283
20,ACTACCTA,-0.242
21,GCCGCTTA,0.0462
22,AAGTTGAA,0.134

row,Sequence,PBM E-score
1,CTAGGGCC,-0.187
2,AACGACCA,-0.0479
3,AGTAAAAT,0.122
4,CAAACACC,0.121
5,CGGCCCGA,0.078
6,CCCGCCGA,-0.0475
7,GCGGGGTA,0.143
8,CTCTGAAA,0.294
9,TACCGAAA,0.0921
10,ATTTAACA,0.181
11,AAGCTCAG,-0.179
12,AGTATCAA,0.217
13,CTGTCAGA,0.0092
14,AACATTTA,0.29
15,TAAACGCA,-0.0738
16,CGTGCGTA,-0.0557
17,CTGATACA,0.28
18,ACATCCCT,-0.0649
19,AGGGGCGG,0.452
20,GTCTCTGA,-0.168
21,ACGAAACG,0.31
22,AGGGCTCC,-0.236

row,Sequence,PBM E-score
1,TCATCAAA,0.236
2,GGTTGAAA,0.292
3,TAAACTAA,0.148
4,TCACAAAA,0.271
5,AAACCTTC,-0.0506
6,CCGTTAAG,-0.177
7,CGTGAAAA,0.22
8,CGATGAAG,0.0893
9,AAACATAT,0.273
10,CACAAAGC,0.0779
11,CCCGAAAG,0.00951
12,CGTTACAG,0.146
13,AAGTGAAA,0.291
14,AAAATTTG,0.0212
15,ATATGAAA,0.346
16,TGATGCAA,0.137
17,GCGTAACA,-0.0008
18,CCCCCTCC,-0.121
19,ATGTCTCC,-0.0509
20,AAATTTTG,0.0681
21,GGCCGACC,-0.123
22,ATGCCGTA,-0.0947

row,Sequence,PBM E-score
1,AAAAATTG,0.263
2,GAATGAGA,-0.00579
3,GCAAAGCA,-0.148
4,AATGAAAC,0.44
5,AGCTGATG,0.129
6,CAAATTTA,0.217
7,CAAACTAC,0.0311
8,CCCGAACA,0.128
9,ACAATTAC,0.087
10,CCCTAACG,-0.00496
11,AATCTCCA,-0.184
12,GATTAAAA,0.234
13,TCACAGGA,0.122
14,CTATTAAA,0.219
15,CCGCCCCG,0.408
16,ATGAAAAA,0.305
17,CGGTGGGA,0.033
18,GGGCATAA,0.218
19,AAGCAGCC,-0.078
20,CCCACCCG,0.358
21,CGTGTGAA,0.14
22,ACACTTCC,-0.0741

row,Sequence,PBM E-score
1,AAGTGGGC,-0.0304
2,CCATTTTA,0.267
3,AAGTTACG,0.0247
4,CCAAGGGC,-0.139
5,GTGTTGCA,0.159
6,CAAAAAGA,0.178
7,GTGAAATA,0.169
8,AGGTGGGA,-0.049
9,ACGAAAAC,0.25
10,ACTTTGAT,0.11
11,CTTGTTCA,-0.105
12,CGCGTACC,-0.113
13,CTCGCACC,-0.103
14,AAGTTGAC,0.0703
15,ACGCCACG,-0.182
16,CTCAACTC,0.141
17,GGCCACAA,0.0783
18,CGAGCGCA,0.0982
19,CCAACGCG,-0.107
20,ATCTACGG,-0.0913
21,ACTAAACC,0.0959
